Patent US20210230599, “STEM-LOOP COMPOSITIONS AND METHODS FOR INHIBITING INTERLEUKIN-8” (VITRISA THERAPEUTICS, INC., published 2021)

Molecular target: Interleukin-8 (IL8, CXCL8), C-terminal His-tagged (Homo sapiens, UniProt P10145 SEQ:1-72)
Assay: competition; competition TR-FRET; L1 A to U, described as complete loss
Conditions: tags: C-terminal 6xHis (Sino Biological); ssRNA; 2'-F G, 2'-OMe A/C/U, 5' C6NH2, 3' idT
Protocol: To better understand the sequence requirements and to confirm the stem structures of members of the Aptamer 3 family as determined from sequence covariation analysis from both the primary and secondary (degenerate) selections, a series of variants which included mutations and deletions to the predicted stems were synthesized and screened (Table 24). Activity of each of these variants were tested using a time resolved competition TR-FRET assay in which the labeled parent Aptamer 3 was competed with increasing concentrations of unlabeled variants for binding to IL8 (FIG. 14). Briefly, 2-fold dilutions of thermally equilibrated aptamers were made in TR-FRET Buffer (50 mM MOPS, pH 7.4, 125 mM NaCl, 5 mM KCl, 50 μM CHAPS, 0.1 mg/mL BSA, 1 mM CaCl₂, and 1 mM MgCl₂). 5 μL of aptamer or control solution was added to 5 μl mix of 10 nM C-terminal His-tagged-IL8, 60 nM ALEXA FLUOR® 647-labeled Aptamer, and 5 nM anti-His-Eu (Perkin Elmer) in a black wall low volume 384 well plate (Greiner). […] The plate was read on a Biotek CYTATION™ 5 plate reader. […]
To confirm the importance of this residue, molecules were made and tested in which either loop L1 was deleted entirely (Aptamer 40) or was mutated to 5′-U-3′(Aptamer 41). In both cases, there was a complete loss of activity (>10-fold) as determined by competition TR-FRET assay (Table 25 and FIG. 15).

Sequence | binding signal [fold worse than Aptamer 3]
GAUGUCGGUAGAUUACGGGUAGAGUGACCGCAUC | > 10
